# Source: PubChem BioAssay (The Scripps Research Institute Molecular Screening Center)
# ssDAF-12 act = activates DAF-12 receptor from parasite S. stercoralis | HEK293 ssDAF-12/GRIP1 lit1-tk-luc reporter, luminescence; % of 3 µM dafachronic acid response | activation, % at 6.8 µM | 370,000 tested, 1% active | AID 652126;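 active = activation above the mean over all tested compounds plus 3 SD, cut at about 0.9% in these data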
# DAX1 inh-1 = DAX1 (NR0B1) inhibition, primary screen. HEK293T StAR-luciferase reporter, SF-1/DAX-1 repression relief. inhibition, % at 6.8 µM. AID 652010. 370,000 tested, 1.1% active;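 active = inhibition above the mean over all tested compounds plus 3 SD, cut at about 3.6% in these data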;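 note: higher inhibition means more luminescence from relief of DAX-1 repression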
# hcDAF-12 act = activators of H. contortus DAF-12 nuclear receptor. HEK293 hcDAF-12 lit1-tk-luc reporter, luminescence; 0% DMSO, 100% Δ7-dafachronic acid. activation, % at 6.8 µM. 370,000 tested, 1.4% active. AID 652067;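 active = activation above the mean of all tested compounds plus 3 SD, cut at about 5.5% in these data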
# hgDAF-12 ag = agonists of H. glycines DAF-12 nuclear receptor | 370,000 tested, 1.8% active | AID 687014 | activation, % at 6.8 µM | HEK293 GAL4-hgDAF12 UAS-luciferase reporter, agonist luminescence; normalized to butyrate control;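 active = activation above a cutoff set at the mean of all screened compounds plus 3 SD, cut at about 10% in these data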
# DAX1 inh-2 = inhibitors of human orphan nuclear receptor DAX1 (NR0B1) | HEK293 Gal4-DAX1 luciferase reporter, luminescence | inhibition, % at 6.75 µM | 340,000 tested, 0.99% active | AID 504766;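 active = inhibition above the mean over all tested compounds plus 3 SD, cut at about 4.2% in these data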;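 note: inhibition shows as a rise in luminescence from relieved DAX1 repression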
# Target sequence (P51843 207-470 limits assumed): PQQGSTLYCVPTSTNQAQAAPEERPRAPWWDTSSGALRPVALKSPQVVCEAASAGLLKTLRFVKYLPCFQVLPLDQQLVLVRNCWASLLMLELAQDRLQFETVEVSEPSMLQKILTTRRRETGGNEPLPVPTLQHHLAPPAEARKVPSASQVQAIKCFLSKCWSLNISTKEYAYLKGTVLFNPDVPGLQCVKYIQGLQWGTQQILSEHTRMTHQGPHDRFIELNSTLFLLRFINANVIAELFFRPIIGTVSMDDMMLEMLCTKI
# SMARCA2 activ = activators of SMARCA2 function. MG213 cells, MMTV-luciferase reporter, dexamethasone, overnight. activation, % at 9.1 µM. 370,000 tested, 1% active; in the data active = activation above about 7.8%
# SMARCA2 act conf = confirmation of SMARCA2 (BRM) function activators. 3,500 tested, 30% active. activation, % at 9.1 µM. MG213 cells, MMTV-luciferase with dexamethasone, luminescence, overnight; MG213 cells expressing E1A, Rb sequestered; DMSO wells 0%, reference activator 100%. shares compounds with SMARCA2 activ;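 active = activation above its plate's cutoff, the mean activation of tested wells plus 3 SD, cut at about 7.9% in these data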
# VP16 Luc act = GAL4-VP16 reporter activation counter-screen | shares compounds with SMARCA2 activ | activation, % at 9.1 µM | HEK293 GAL4-VP16 pG5luc reporter, luciferase luminescence; scaled: DMSO wells 0%, SAHA wells 100% | 3,500 tested, 41% active;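 active = activation above the solvent-only control well mean plus 3 SD, averaged across control plates, cut at about 5.2% in these data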
# Hits are given with their value; - = inactive; . = not tested or not shown. Sampled rows, rich in hits. Any-hit rate of the full collection: about 4.8%.
SMILES,ssDAF-12 act,DAX1 inh-1,hcDAF-12 act,hgDAF-12 ag,DAX1 inh-2,SMARCA2 activ,SMARCA2 act conf,VP16 Luc act
CNS(=O)(=O)c1cn(CC(=O)NCc2ccc(OC)cc2)cc1S(=O)(=O)NC,-,-,-,-,-,-,.,.
Cc1ccc(C)c(NC(=O)CSc2nnc(-c3ccccc3)o2)c1,-,-,-,-,-,-,.,.
Cc1cc(C)c2c(c1)N[C@H](c1cccs1)[C@@H]1CCO[C@H]21,-,-,-,-,-,-,.,.
CCOC(=O)C1(C(=O)OCC)Cc2c([nH]c3ccccc23)[C@]2(N1)C(=O)N(C)c1ccc(Br)cc12,-,-,-,-,.,-,.,.
C=CCSc1nc2c(C(=O)OCC)nnn2c2ccccc12,-,-,-,-,-,-,.,.
COc1ccc2c(c1)c1ccccc1n2C,-,-,-,-,-,8.9,-,-
Cc1cc(Cl)c2oc(C(=O)NCC(C)(C)N3CCOCC3)c(C)c2c1,-,-,-,-,-,9.3,-,5.2
N#CC1(NC(=O)COC(=O)/C=C/c2ccc3ccccc3n2)CCCCC1,-,-,-,-,-,9.4,8.3,-
COc1ccc(-c2cc(C(F)(F)F)n3nc(C(=O)Nc4c(C)n(C)n(-c5ccccc5)c4=O)c(Cl)c3n2)cc1,-,-,-,-,-,-,.,.
CCN(CC)CCCNc1nc2ccccc2c2nc(-c3ccncc3)nn12,-,-,-,-,-,23,35,-
CC(=O)N=C(N)Sc1nc2ccccc2[nH]1,-,-,5.9,10.9,-,9.7,-,9.2
O=C(CN1CCCCC1)Nc1c2c(nc3ccccc13)N(c1ccccc1)CC2,-,-,-,-,-,11,9.4,-
COc1ccccc1-c1nn2c(-c3ccco3)nnc2s1,-,-,-,-,5.9,15,26,10
O=c1ccc(Cc2ccccn2)n[nH]1,-,-,-,-,-,9.5,-,-
Cc1cc(C(=O)Nc2ccccc2)oc1C,-,-,-,-,-,9.0,-,11
O=C(NC(=S)NC(=O)c1ccccc1F)c1ccccc1F,-,-,-,-,-,10.0,-,-
CC(=O)Nc1ccc2sccc2c1,-,-,-,-,-,-,.,.
Cn1cc(-c2nc3ccccc3[nH]2)c2ccccc21,-,-,-,-,-,9.0,15,-
COc1ccc(/C=N/NC(=O)CN(C2=NS(=O)(=O)c3ccccc32)c2ccccc2)cc1OC,-,-,-,-,-,8.1,-,-
N=c1n(CC(=O)c2ccc(Br)s2)c2ccccc2n1Cc1ccccc1,-,-,-,-,-,8.2,23,-
CN(CC(=O)Nc1ccc(Cl)cc1)CC(=O)N1CCc2ccccc21,-,-,-,-,-,-,.,.
COc1ccc(C(O)c2nccn2C)cc1 (centres undefined),-,-,-,-,-,-,.,.
COC(=O)c1ccc(Cn2c(C)c(C(=O)NCc3cccc(C(F)(F)F)c3)sc2=O)o1,-,-,-,-,.,-,.,.
CN(C)Cc1ccc(CNC(=O)c2ccc(Cl)c(S(=O)(=O)NC3CC3)c2)cc1,-,-,-,-,-,9.0,-,-
CCN1CCN(c2ccc(S(=O)(=O)N3CCOCC3)cc2NC(=O)/C=C/c2ccc([N+](=O)[O-])cc2)CC1,-,-,-,-,-,11,35,-
SMILES,ssDAF-12 act,DAX1 inh-1,hcDAF-12 act,hgDAF-12 ag,DAX1 inh-2,SMARCA2 activ,SMARCA2 act conf,VP16 Luc act
COc1ccc(Cc2c(-c3ccccc3)nc3ccc(Cl)cn23)c(C)c1,-,-,-,-,.,-,.,.
CCc1ccccc1N=Nc1c(N)[nH]n(-c2ccccc2)c1=O,-,-,-,11,.,10,8.1,6.0
CC(=O)Nc1ccc(C(=O)NCC(=O)OCc2ccccc2F)cc1,-,-,-,-,-,-,.,.
COc1ccc(NC(=O)C(=O)NCCO)cc1Cl,-,-,-,-,-,-,.,.
N#C/C(=C\c1ccc(OC(=O)c2cccs2)cc1)c1nc2ccccc2[nH]1,-,-,-,-,-,13,8.5,6.2
CCCC(=O)Nc1nc(-c2ccccc2)c(CC)s1,-,-,-,-,-,-,.,.
CN(C)c1ccc(S(=O)(=O)NCC(=O)N2CCN(S(=O)(=O)c3cccc(F)c3)CC2)cc1[N+](=O)[O-],-,-,-,-,-,-,.,.
O=C(COc1ccccc1/C=C\c1[nH]c(=O)[nH]c(=O)c1[N+](=O)[O-])Nc1ccccc1,-,-,-,-,-,11,13,-
COc1ccc(CNC(=O)CCNS(=O)(=O)c2ccc(Cl)cc2)cc1,-,-,-,-,-,-,.,.
O=C(Cc1ccc(-c2ccccc2)cc1)Nc1ccccn1,-,-,-,-,-,9.9,16,-
COc1ccc(/C=C/C(=O)N2CCN(C)CC2)cc1OC,-,-,-,-,-,-,.,.
CCOc1cccc(/C=C/c2ccc3cccc(O)c3n2)c1O,-,-,5.8,10,-,12,12,18
CN(C)CCNC(=O)c1cccc2ccc(-c3ccc(-c4ccccc4)cc3)nc12,1.2,-,-,-,-,8.6,24,-
Cn1ccc(C(=O)N/N=C/c2ccccc2[N+](=O)[O-])n1,-,-,-,-,-,8.2,-,-
COc1cc(OC)cc(C(=O)N[C@H](C(=O)NC23CC4CC(CC(C4)C2)C3)C(C)C)c1,-,-,-,-,-,9.9,-,-
CC(=O)Nc1ccc(-c2noc(-c3csc([C@@H]4C[C@H](O)[C@@H](CO)O4)n3)n2)cc1,-,-,-,-,.,-,.,.
CC1(N=Cc2cc(Cl)ccc2O)COP(=O)(Nc2ccccc2)OC1 (centres undefined),-,-,-,-,-,8.2,-,-
COc1ccccc1CN1CC(C(=O)NCc2cnn(C)c2)CCC1=O (centres undefined),-,-,-,-,-,-,.,.
COCCn1c(SCc2nc3ccccc3s2)nc2ccccc21,-,-,-,-,-,15,-,8.1
C/C(=N\NC(=O)c1ccc(Br)cc1)c1cccnc1,-,-,-,-,-,-,.,.
O=C(Cn1sc2ccccc2c1=O)Nc1ccc(F)cc1,-,-,-,-,-,9.2,11,-
COc1cc(/C=C2/SC(=Nc3ccc(O)cc3)NC2=O)cc(OC)c1O,-,-,-,-,-,8.9,-,-
